# Results published in PubChem BioAssay (EPA / NIEHS).
# Several values for one entry are separate records, joined by “and”; a condition that tells them apart may be missing. Equal values may be shown once. Activity calls are given as the source filed them. The calls were made as follows: active = hit-call score of the fitted dose curve at least 0.9, where 1 is the maximum; inactive = score below 0.9.
# Experiment: BSK_hDFCGF_SRB: Viability Assessment in the BioMAP Diversity Plus: hDFCGF Assay (AID 2283061)
# Conditions: primary human foreskin fibroblasts
# Procedure: BSK_hDFCGF is a cell-based, multiplexed-readout assay that uses foreskin fibroblast, a human skin primary cell, with measurements taken at 24 hours after chemical dosing in a 96-well plate.BSK_hDFCGF_SRB is an assay component measured in the BSK_hDFCGF assay. It measures 0.1% sulforhodamine related to cell death using Sulforhodamine staining technology.Data from the assay component BSK_hDFCGF_SRB was analyzed into 1 assay endpoint. This assay endpoint, BSK_hDFCGF_SRB, was analyzed with bidirectional fitting relative to DMSO as the negative control and baseline of activity. Using a type of viability reporter, gain or loss-of-signal activity can be used to understand changes in the signaling. Furthermore, this assay endpoint can be referred to as a primary readout, because this assay has produced multiple assay endpoints where this one serves a signaling function. To generalize the intended target to other relatable targets, this assay endpoint is annotated to the cell morphology intended target family, where the subfamily is cell conformation.
# The levels of cell surface (or secreted, indicated by the prefix "s") biomarker endpoints were measured by ELISA. Overt cytotoxicity to cells in confluent adherent cultures (all systems other than the BT system) was assessed by measuring total protein levels using sulforhodamine B (SRB) staining in parallel cultures at the time of biomarker measurements, indicated as SRB endpoints. For proliferation assays for adherent cell types, individual cell types are cultured at sub-confluence and relative cell numbers quantified by SRB staining at time points optimized for each system (48 h: 3C and CASM3C systems; 72 h: BT and HDF3CGF systems; 96 h: SAg system). SRB was performed by staining cells with 0.1% SRB after fixation with 10% TCA and reading wells at 560 nm.Viability and proliferation of PBMC (T cells) was quantified by Alamar Blue reduction for the SAg and BT systems. For PBMC viability (referred to as PBMC Cytotoxicity within the assay endpoint names), cells were plated (75,000/well in a 96-well plate) and then chemical samples added for 1 h before addition of activators, SEB and TSST-1 (20 ng/mL final concentration each). Cells were incubated for 90 h. Then, Alamar Blue (20 uL/well) (Invitrogen, Cat DAL1100) was added for 6 h, and the plates were read with a fluorescence microplate reader at 546/580 nm (excitation/emission). For PBMC proliferation, cells were plated and activated as above but incubated for only 16 h prior to addition of Alamar Blue. Plates were read after 6 h.
SMILES,outcome,AC50
C=CCN(CC=C)C(=O)C(Cl)Cl,inactive,
[Cd+2].[Cl-].[Cl-],inactive,
COc1ccc(CO)cc1,inactive,
CC(C)(C)C(O)C(Oc1ccc(-c2ccccc2)cc1)n1cncn1 (stereo not drawn),inactive,
N#CCCCCC#N,inactive,
Nc1ccc(-c2ccc(N)c(N)c2)cc1N,inactive,
Oc1ccc(C2(c3ccc(O)cc3)c3ccccc3-c3ccccc32)cc1,inactive,
O=C1C(Cl)=C(Cl)C(=O)C(Cl)=C1Cl,,6.62 µM (active)
O=C(CCl)c1ccccc1,,4.74 µM (active)
CCCC[N+](CCCC)(CCCC)CCCC,inactive,
Clc1ccc(-c2ccccc2)cc1,inactive,
COC(C)(C)CCC[C@H](C)C/C=C/C(C)=C/C(=O)OC(C)C,,30.7 µM (active)
CC(C)(C)C(=O)CCl,inactive,
CC(C)(c1cc(Cl)c(O)c(Cl)c1)c1cc(Cl)c(O)c(Cl)c1,,16.5 µM (active)
Cc1ccc(OP(=O)(Oc2ccc(C)cc2)Oc2ccc(C)cc2)cc1 (tested in a mixture with another compound),,23.2 µM (active)
Oc1cc(Cl)ccc1Cl,inactive,
CCCCCCCCCCCC#N,,29.1 µM (active)
CC(C)COP(=O)(OCC(C)C)OCC(C)C,inactive,
O=P1(NCCCl)OCCCN1CCCl (stereo not drawn),inactive,

SMILES,outcome,AC50
CC1(C)[C@H](C(=O)O[C@H](C#N)c2cccc(Oc3ccccc3)c2)[C@@H]1C=C(Br)Br,inactive,
c1ccc(Nc2ccc3ccccc3c2)cc1,,30.6 µM (active)
COCC(=O)N(c1c(C)cccc1C)N1CCOC1=O,inactive,
O=[N+]([O-])c1ccc(Cl)cc1,inactive,
CCc1cc(C)cc(CC)c1-c1c(OC(=O)C(C)(C)C)n2n(c1=O)CCOCC2,,31.5 µM (active)
O=[N+]([O-])C=Cc1ccccc1,,20 µM (active)
O=[N+]([O-])O,inactive,
CCCOC(=O)c1ccccc1C(=O)OCCC,inactive,
O=c1c2ccccc2c(=O)c2c1cc(Cl)c1[nH]c3c([nH]c12)c(Cl)cc1c(=O)c2ccccc2c(=O)c13,inactive,
CC(C)CCCCCCCOC(=O)c1ccccc1C(=O)OCCCCCCCC(C)C,inactive,
O=C(O)CCCc1ccc(N(CCCl)CCCl)cc1,inactive,
CCC(C)c1cc([N+](=O)[O-])cc([N+](=O)[O-])c1OC(=O)C=C(C)C (stereo not drawn),,11.5 µM (active)
CC(C)CCCCCCCOP(=O)(Oc1ccccc1)Oc1ccccc1,,8.83 µM (active)
CNC(=O)Oc1cc(C)c(SC)c(C)c1,inactive,
CC(=O)/C=C/c1ccccc1,inactive,
C=CC(=O)OCC(CC)CCCC (stereo not drawn),,32.2 µM (active)
O=C1C=CC(=O)C=C1,,36.3 µM (active) and 12.7 µM (active)
O=c1[nH]c(Cl)c(Cl)cc1Cl,inactive,
O=S(=O)(c1ccccc1)c1ccccc1,inactive,
